Molecular target: Voltage-gated potassium channel subunit beta-2 (Rattus norvegicus) (UniProt P62483)
Assay: KvBeta enzyme negative modulators, primary screen, biochemical, NADPH fluorescence (AID 622;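 active means fluorescence slope higher than the sample average by over 3 SD, cut at about -0.22 in these data, passing the limit was not always enough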;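 further: slope of raw intensity against log time taken from 70 to 1610 s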)
Settings: recombinant KvBeta, 4-cyanobenzaldehyde reduction, at 10 µM, stronger effect = higher value

Sequence of Voltage-gated potassium channel subunit beta-2 (Rattus norvegicus) (P62483 whole entry, looked up): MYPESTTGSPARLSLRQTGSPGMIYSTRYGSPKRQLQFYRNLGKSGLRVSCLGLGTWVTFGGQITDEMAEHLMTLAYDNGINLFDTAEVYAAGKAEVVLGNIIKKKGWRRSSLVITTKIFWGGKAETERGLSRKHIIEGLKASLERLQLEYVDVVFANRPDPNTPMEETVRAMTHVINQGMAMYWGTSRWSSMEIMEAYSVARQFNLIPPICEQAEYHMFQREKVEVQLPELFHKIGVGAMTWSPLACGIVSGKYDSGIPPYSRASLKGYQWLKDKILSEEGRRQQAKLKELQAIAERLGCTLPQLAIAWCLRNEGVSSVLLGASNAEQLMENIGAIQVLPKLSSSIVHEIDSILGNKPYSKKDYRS

Fluorescence slope, inactive:
Cc1ccc(-c2noc(CCC(=O)N3CCN(c4cccc(C(F)(F)F)c4)CC3)n2)cc1 -0.391
Cc1cc(Br)ccc1NC(=O)CNC(=O)CSc1n[nH]c(N)n1 -0.58
O=C(C1CCCN(S(=O)(=O)c2cnc[nH]2)C1)N1CCN(c2ccc(Cl)cc2)CC1 (stereo unspecified) -0.523
Cc1ccc(CCSCC(=O)O)cn1 -0.428
CCCc1nnc(NC(=O)CCC(=O)N2CCN(CCOc3ccc(C)cc3)CC2)s1 -0.379
CN1CCC(NC(=O)c2cccs2)CC1 -0.547

Molecular target: Voltage-gated potassium channel subunit beta-2 (Rattus norvegicus) (UniProt P62483)
Assay: KvBeta positive modulators, primary screen, biochemical, NADPH fluorescence (AID 623);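 further: fluorescence intensity change per second fitted from 20 to 320 s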
Settings: Recombinant KvBeta, NADPH fluorescence decrease slope, 10 min; at 10 µM; stronger effect = lower value

NADPH fluorescence slope, inactive:
CC(C)(C)NC(=O)CSc1nnc(-c2ccccn2)n1-c1ccccc1 -2e-05
O=C(COC(=O)c1cncc(Br)c1)NCCC1=CCCCC1 -3.9e-05
COc1ccc(S(=O)(=O)Nc2ccccc2OC)cc1C 1.9e-05
Nc1nc2n(n1)C(c1cccc(Br)c1)CC(c1ccc(F)cc1)N2 (stereo unspecified) 7.7e-06
O=C(NC1CCCCC1)N(Cc1ccccc1)Cc1ccco1 6.8e-05
O=C(O)CCn1[nH]c(=O)ccc1=O 1.7e-06
COc1ccc(C(=O)Nc2ccccc2C(=O)NCCN2CCOCC2)cc1 -1.1e-05
CCc1ccccc1NC(=O)CCc1nc(-c2ccc(C)cc2)no1 1.2e-05
Cc1cc(NS(=O)(=O)c2ccc(NC(=O)Nc3ccc4c(c3)OCO4)cc2)no1 -5.2e-05
CCOC(=O)c1ccc(NC(=O)CSCc2ccco2)cc1 -2.1e-06
Cc1cc(NC(=O)CSc2nccn2-c2ccc(F)cc2)no1 9.8e-06
O=C(COC(=O)C1CC1)c1c[nH]c2ccccc12 -2.6e-05
O=C(CCS(=O)(=O)c1cccc2nonc12)Nc1cccc2c1CCCC2 1.6e-05
COc1cccc(NC(=O)N(Cc2ccco2)C(C)c2cccs2)c1 (stereo unspecified) 2.7e-05
Cc1csc2ncc(C(=O)N3CCc4ccccc43)c(=O)n12 -4.3e-05
c1ccc(-c2ccccc2OCCn2cncn2)cc1 -3e-05
COc1ccc(NC(=O)CN(c2ccc(C)cc2)S(C)(=O)=O)c(OC)c1 -6e-05
O=C(OCC(=O)N1CCCC1)c1ccccc1OCc1ccccc1 -3.9e-05
Cc1cc(NS(=O)(=O)c2ccc(NC(=O)COc3ccccc3C(C)C)cc2)no1 -3.3e-05
CCN(CC)c1ccc(NC(=O)CN2CCN(CC(=O)Nc3ccccc3F)CC2)cc1 -3.8e-05
COc1cc2[nH]c(=O)c(C(=O)NCCCN3CCCCC3)c(O)c2cc1OC -5.3e-05
Cn1c(NC(=O)c2ccccc2NC(=O)C(C)(C)C)nc2ccccc21 5.8e-06
O=c1[nH]c2sc3c(c2c2nncn12)CCCC3 -0.000261
Cc1nnc(SCC(=O)NCCN2C(=O)CSC2=O)s1 -1e-05
Cc1ccc(-c2nn(C)c(=O)c3ccccc23)cc1S(=O)(=O)NCCN1CCOCC1 4.7e-05
COc1cccc(Oc2cn[nH]c2-c2ccc(O)cc2O)c1 4.8e-05
COc1ccc(CCNC(=O)CCN2C(=O)C3CC=CCC3C2=O)cc1OC (stereo unspecified) -1.9e-06
c1ccc(-c2nnc(-c3ccco3)n2-c2ccccc2)cc1 -2.4e-05
CCCCCCC1/C(=N/O)CCC1C(=O)OC (stereo unspecified) -8.9e-06
CCOc1ccc2[nH]c(=O)c(C(c3nnnn3Cc3ccco3)N3CCC(C)CC3)cc2c1 (stereo unspecified) -2.2e-05
CCS(=O)(=O)N1CCC(C(=O)NC2CCCCCCC2)CC1 1.4e-05
Cc1occc1C(=O)Nc1nnc(C2CCCCC2)s1 -1.5e-05
NC(=O)c1ccccc1NC(=O)CN1CCOCC1 -3.8e-05
CCOC(=O)C(CC)n1nc(C)n2c(cc3sccc32)c1=O (stereo unspecified) -3.4e-05
Cc1ccc(-c2noc(CCC(=O)N3CCN(c4cccc(C(F)(F)F)c4)CC3)n2)cc1 -5.4e-05
Cc1cc(Br)ccc1NC(=O)CNC(=O)CSc1n[nH]c(N)n1 -3.3e-05
O=C(C1CCCN(S(=O)(=O)c2cnc[nH]2)C1)N1CCN(c2ccc(Cl)cc2)CC1 (stereo unspecified) 3.4e-05
Cc1ccc(CCSCC(=O)O)cn1 -1.1e-05
CCCc1nnc(NC(=O)CCC(=O)N2CCN(CCOc3ccc(C)cc3)CC2)s1 6e-06
CN1CCC(NC(=O)c2cccs2)CC1 -5e-05

Molecular target: Alpha-2C adrenergic receptor (Homo sapiens) (UniProt P18825)
Sequence (P18825 whole entry, looked up): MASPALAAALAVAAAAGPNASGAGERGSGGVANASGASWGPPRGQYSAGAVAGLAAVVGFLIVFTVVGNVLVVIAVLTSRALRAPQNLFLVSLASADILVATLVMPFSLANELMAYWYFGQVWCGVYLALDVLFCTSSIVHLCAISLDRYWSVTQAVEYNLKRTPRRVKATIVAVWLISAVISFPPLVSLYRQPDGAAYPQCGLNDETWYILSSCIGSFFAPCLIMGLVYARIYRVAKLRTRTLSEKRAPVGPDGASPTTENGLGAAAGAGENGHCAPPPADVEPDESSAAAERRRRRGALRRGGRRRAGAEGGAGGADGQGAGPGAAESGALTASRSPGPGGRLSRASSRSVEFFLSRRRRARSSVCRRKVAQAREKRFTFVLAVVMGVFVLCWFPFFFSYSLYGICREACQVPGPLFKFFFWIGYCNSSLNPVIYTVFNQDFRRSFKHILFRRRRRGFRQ
Assay: modulators of alpha2C/GIRK thallium flux, primary screen, cell-based, HEK293 alpha2C/GIRK1/2 (AID 624;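 active means fluorescence slope after compound addition differing from the mean of all screened samples at 99.7% confidence, in either direction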;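 further: slope of fluorescence ratio to pre-addition baseline per second over 15 to 24 s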)
Settings: thallium flux BTC fluorescence, at 10 µM, actives lie on both sides

slope, inactive:
CC(C)(C)NC(=O)CSc1nnc(-c2ccccn2)n1-c1ccccc1 0.00702
O=C(COC(=O)c1cncc(Br)c1)NCCC1=CCCCC1 0.00679
COc1ccc(S(=O)(=O)Nc2ccccc2OC)cc1C 0.00608
Nc1nc2n(n1)C(c1cccc(Br)c1)CC(c1ccc(F)cc1)N2 (stereo unspecified) 0.00861
O=C(NC1CCCCC1)N(Cc1ccccc1)Cc1ccco1 0.00512
O=C(O)CCn1[nH]c(=O)ccc1=O 0.0053
COc1ccc(C(=O)Nc2ccccc2C(=O)NCCN2CCOCC2)cc1 0.00486
CCc1ccccc1NC(=O)CCc1nc(-c2ccc(C)cc2)no1 0.00374
Cc1cc(NS(=O)(=O)c2ccc(NC(=O)Nc3ccc4c(c3)OCO4)cc2)no1 0.00596
CCOC(=O)c1ccc(NC(=O)CSCc2ccco2)cc1 0.0058
Cc1cc(NC(=O)CSc2nccn2-c2ccc(F)cc2)no1 0.00665
O=C(COC(=O)C1CC1)c1c[nH]c2ccccc12 0.00646
O=C(CCS(=O)(=O)c1cccc2nonc12)Nc1cccc2c1CCCC2 0.00573
COc1cccc(NC(=O)N(Cc2ccco2)C(C)c2cccs2)c1 (stereo unspecified) 0.00569
Cc1csc2ncc(C(=O)N3CCc4ccccc43)c(=O)n12 0.00571
c1ccc(-c2ccccc2OCCn2cncn2)cc1 0.00513
COc1ccc(NC(=O)CN(c2ccc(C)cc2)S(C)(=O)=O)c(OC)c1 0.0037
O=C(OCC(=O)N1CCCC1)c1ccccc1OCc1ccccc1 0.00498
Cc1cc(NS(=O)(=O)c2ccc(NC(=O)COc3ccccc3C(C)C)cc2)no1 0.00559
CCN(CC)c1ccc(NC(=O)CN2CCN(CC(=O)Nc3ccccc3F)CC2)cc1 0.00308
COc1cc2[nH]c(=O)c(C(=O)NCCCN3CCCCC3)c(O)c2cc1OC 0.00574
Cn1c(NC(=O)c2ccccc2NC(=O)C(C)(C)C)nc2ccccc21 0.00774
O=c1[nH]c2sc3c(c2c2nncn12)CCCC3 0.00486
Cc1nnc(SCC(=O)NCCN2C(=O)CSC2=O)s1 0.00749
Cc1ccc(-c2nn(C)c(=O)c3ccccc23)cc1S(=O)(=O)NCCN1CCOCC1 0.00544
COc1cccc(Oc2cn[nH]c2-c2ccc(O)cc2O)c1 0.0038
COc1ccc(CCNC(=O)CCN2C(=O)C3CC=CCC3C2=O)cc1OC (stereo unspecified) 0.00675
c1ccc(-c2nnc(-c3ccco3)n2-c2ccccc2)cc1 0.00639
CCCCCCC1/C(=N/O)CCC1C(=O)OC (stereo unspecified) 0.00642
CCOc1ccc2[nH]c(=O)c(C(c3nnnn3Cc3ccco3)N3CCC(C)CC3)cc2c1 (stereo unspecified) 0.00417
CCS(=O)(=O)N1CCC(C(=O)NC2CCCCCCC2)CC1 0.00549
Cc1occc1C(=O)Nc1nnc(C2CCCCC2)s1 0.00511
NC(=O)c1ccccc1NC(=O)CN1CCOCC1 0.00501
CCOC(=O)C(CC)n1nc(C)n2c(cc3sccc32)c1=O (stereo unspecified) 0.0065
Cc1ccc(-c2noc(CCC(=O)N3CCN(c4cccc(C(F)(F)F)c4)CC3)n2)cc1 0.00562
Cc1cc(Br)ccc1NC(=O)CNC(=O)CSc1n[nH]c(N)n1 0.00679
O=C(C1CCCN(S(=O)(=O)c2cnc[nH]2)C1)N1CCN(c2ccc(Cl)cc2)CC1 (stereo unspecified) 0.00672
Cc1ccc(CCSCC(=O)O)cn1 0.00565
CCCc1nnc(NC(=O)CCC(=O)N2CCN(CCOc3ccc(C)cc3)CC2)s1 0.0036
CN1CCC(NC(=O)c2cccs2)CC1 0.00687

Source: PubChem BioAssay
